Experimental findings from article PMC4081100, “A DNA-binding-site landscape and regulatory network analysis for NAC transcription factors in Arabidopsis thaliana” are described below.

Common to all, as to experiment: universal protein binding microarray (PBM); transcription factors of Arabidopsis thaliana; high values mean tight binding
Holding throughout (settings): protein: recombinant; tags: GST; chain copies: 2; dsDNA, one strand shown

One experiment concerns the target T1, GST-ANAC092(1-176) (Arabidopsis thaliana, UniProt Q9FKA0 1-176).
T1 sequence: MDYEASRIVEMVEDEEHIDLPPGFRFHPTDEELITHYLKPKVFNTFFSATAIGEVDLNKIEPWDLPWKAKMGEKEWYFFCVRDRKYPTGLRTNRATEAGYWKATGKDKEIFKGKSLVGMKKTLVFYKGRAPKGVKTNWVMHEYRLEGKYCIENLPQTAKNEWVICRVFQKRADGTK
The procedure, abridged:
(§1)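 For zinc-finger proteins, zinc acetate was added while GST-tagged NAC-domain, full-length or DNA-binding-domain proteins were induced in cells. Purification used glutathione–Sepharose 4B, and quantification used A280 or anti-GST western blot. Custom all-10-mer Agilent 4 × 180K arrays, made double-stranded by primer extension, each received a protein at 200 to 500 nM final in duplicate. Scoring covered gapped and ungapped 8-mers, with binding given as the normalised enrichment score (E-score).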

The target of another experiment is GST-NTL6(1-168) (Arabidopsis thaliana, UniProt Q9SCK6 1-168). The essentials: as §1
For a further experiment, the target named is T2, GST-ANAC019 NAC domain (Arabidopsis thaliana, UniProt Q9C932 14-162).
T2 sequence: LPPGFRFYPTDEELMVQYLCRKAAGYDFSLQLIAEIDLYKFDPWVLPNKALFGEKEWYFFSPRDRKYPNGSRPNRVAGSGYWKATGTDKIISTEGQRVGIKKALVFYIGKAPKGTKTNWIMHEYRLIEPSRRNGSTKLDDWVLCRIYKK
The procedure, abridged:
as §1

The next experiment has as its target T3, GST-ANAC055(1-171) (Arabidopsis thaliana, UniProt Q9LDY8 1-171).
T3 sequence: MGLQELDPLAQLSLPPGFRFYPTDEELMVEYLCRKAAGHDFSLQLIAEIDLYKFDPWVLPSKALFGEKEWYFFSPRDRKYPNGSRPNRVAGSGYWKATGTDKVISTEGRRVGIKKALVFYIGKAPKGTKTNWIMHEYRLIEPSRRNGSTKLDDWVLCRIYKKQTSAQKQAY
The essentials:
as §1

The next experiment has as its target T4, GST-ATAF1 NAC domain (Arabidopsis thaliana, UniProt Q39013 7-158).
T4 sequence: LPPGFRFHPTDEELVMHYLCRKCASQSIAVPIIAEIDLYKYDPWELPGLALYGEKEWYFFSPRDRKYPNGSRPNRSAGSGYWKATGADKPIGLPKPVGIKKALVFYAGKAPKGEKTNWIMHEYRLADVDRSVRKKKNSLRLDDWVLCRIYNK
The procedure, abridged: as §1

In experiment [1] the target is T5, GST-ANAC092(1-285) full length (Arabidopsis thaliana, UniProt Q9FKA0 1-285).
T5 sequence: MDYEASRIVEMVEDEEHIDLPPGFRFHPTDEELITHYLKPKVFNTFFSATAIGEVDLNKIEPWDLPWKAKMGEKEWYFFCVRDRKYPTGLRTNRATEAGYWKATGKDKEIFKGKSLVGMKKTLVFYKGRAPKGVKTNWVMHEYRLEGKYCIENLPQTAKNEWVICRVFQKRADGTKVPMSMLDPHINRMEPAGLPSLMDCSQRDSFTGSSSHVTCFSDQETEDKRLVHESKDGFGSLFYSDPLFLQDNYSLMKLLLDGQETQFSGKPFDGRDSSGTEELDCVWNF
The essentials: as §1

A further experiment has as its target T6, GST-NST2(1-184) (Arabidopsis thaliana, UniProt Q9M274 1-184).
T6 sequence: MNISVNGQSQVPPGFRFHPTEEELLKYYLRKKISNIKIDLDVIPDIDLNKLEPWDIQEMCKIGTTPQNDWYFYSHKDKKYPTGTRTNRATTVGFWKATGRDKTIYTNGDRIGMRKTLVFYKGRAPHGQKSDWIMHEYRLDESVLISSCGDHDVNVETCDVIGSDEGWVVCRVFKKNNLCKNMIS
The procedure, abridged:
as §1

In the next experiment the target is T7, GST-NTL8 NAC domain (Arabidopsis thaliana, UniProt Q9XIN7 14-156).
T7 sequence: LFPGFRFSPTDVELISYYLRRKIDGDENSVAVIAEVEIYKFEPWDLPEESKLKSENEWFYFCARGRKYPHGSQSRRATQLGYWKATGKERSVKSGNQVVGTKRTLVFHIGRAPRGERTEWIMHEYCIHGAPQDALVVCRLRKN
The procedure, abridged:
as §1

A further experiment addresses T8, GST-SND1(1-203) (Arabidopsis thaliana, UniProt Q9LPI7 1-203).
T8 sequence: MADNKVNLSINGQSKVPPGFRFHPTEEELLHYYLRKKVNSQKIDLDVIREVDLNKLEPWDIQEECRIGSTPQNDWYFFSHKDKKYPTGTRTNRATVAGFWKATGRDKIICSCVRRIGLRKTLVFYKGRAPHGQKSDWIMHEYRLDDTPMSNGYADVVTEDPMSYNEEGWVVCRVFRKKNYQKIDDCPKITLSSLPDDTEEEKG
The procedure, abridged: as §1

The next experiment deals with T9, GST-VND3 NAC domain (Arabidopsis thaliana, UniProt Q9FH59 12-162).
T9 sequence: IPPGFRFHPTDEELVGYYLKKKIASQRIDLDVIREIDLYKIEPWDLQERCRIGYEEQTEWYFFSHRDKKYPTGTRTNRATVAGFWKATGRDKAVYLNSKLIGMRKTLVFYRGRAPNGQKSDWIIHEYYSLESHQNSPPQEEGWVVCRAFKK
The essentials:
as §1

The next experiment has as its target T10, GST-VND7 NAC domain (Arabidopsis thaliana, UniProt Q9C8W9 9-158).
T10 sequence: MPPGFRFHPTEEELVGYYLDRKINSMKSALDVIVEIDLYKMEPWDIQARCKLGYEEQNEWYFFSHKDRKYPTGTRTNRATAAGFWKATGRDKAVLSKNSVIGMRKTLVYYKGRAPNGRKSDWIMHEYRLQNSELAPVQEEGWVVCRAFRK
The procedure, abridged: as §1

In another experiment the target is T11, GST-NAP(1-166) (Arabidopsis thaliana, UniProt O49255 1-166).
T11 sequence: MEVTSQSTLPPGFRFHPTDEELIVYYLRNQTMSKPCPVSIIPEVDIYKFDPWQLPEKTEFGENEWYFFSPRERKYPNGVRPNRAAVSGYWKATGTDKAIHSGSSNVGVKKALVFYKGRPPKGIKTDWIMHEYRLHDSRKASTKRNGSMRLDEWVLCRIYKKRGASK
The essentials: as §1

Chain of GST-NTL6(1-168) (Q9SCK6 1-168): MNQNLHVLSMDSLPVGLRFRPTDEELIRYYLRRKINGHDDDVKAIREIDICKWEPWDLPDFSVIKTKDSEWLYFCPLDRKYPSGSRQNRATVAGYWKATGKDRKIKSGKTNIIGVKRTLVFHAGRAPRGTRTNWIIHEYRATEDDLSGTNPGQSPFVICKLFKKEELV

For AAGCAATC, the binding signal amounted to 0.384 E-score with GST-ANAC092(1-176); 0.324 E-score with GST-NTL6(1-168); 0.21 E-score with GST-ANAC019 NAC domain; 0.0736 E-score in the experiment with GST-ANAC055(1-171); 0.108 E-score with GST-ATAF1 NAC domain; 0.417 E-score in experiment [1]. Moreover, the binding signal worked out at 0.327 E-score in the experiment with GST-NST2(1-184); 0.264 E-score with GST-NTL8 NAC domain; 0.466 E-score in the experiment with GST-SND1(1-203); 0.152 E-score in the experiment with GST-VND3 NAC domain; 0.289 E-score with GST-VND7 NAC domain.
With TACGCTAA, the binding signal with GST-ANAC092(1-176) stood at 0.433 E-score; in the experiment with GST-NTL6(1-168), 0.118 E-score; with GST-ANAC055(1-171) it was 0.0682 E-score; with GST-ATAF1 NAC domain, 0.19 E-score; in [1], 0.44 E-score; with GST-NST2(1-184), 0.331 E-score. The binding signal with GST-SND1(1-203) was found to be 0.475 E-score; in the experiment with GST-VND3 NAC domain, 0.171 E-score; with GST-VND7 NAC domain it was 0.131 E-score.
As for AAGCAAAC, the binding signal in the experiment with GST-ANAC092(1-176) was found to be 0.331 E-score; with GST-NTL6(1-168), 0.359 E-score; with GST-ANAC055(1-171), 0.194 E-score; with GST-ATAF1 NAC domain, 0.137 E-score; in experiment [1], 0.355 E-score; with GST-NAP(1-166), 0.119 E-score. In addition, the binding signal came out at 0.31 E-score with GST-NST2(1-184); 0.336 E-score with GST-NTL8 NAC domain; 0.401 E-score in the experiment with GST-SND1(1-203); 0.181 E-score with GST-VND3 NAC domain; 0.206 E-score with GST-VND7 NAC domain.
For the sequence ACGCTACA, the binding signal in the experiment with GST-ANAC092(1-176) turned out to be 0.27 E-score; with GST-NTL6(1-168) it was 0.051 E-score; in the experiment with GST-ANAC055(1-171), 0.0711 E-score; with GST-ATAF1 NAC domain, 0.0647 E-score; in [1], 0.404 E-score; with GST-NAP(1-166), 0.0555 E-score. Further, the binding signal was 0.249 E-score with GST-NST2(1-184), 0.402 E-score in the experiment with GST-SND1(1-203), 0.101 E-score in the experiment with GST-VND3 NAC domain and 0.0811 E-score with GST-VND7 NAC domain.
On to TTAAGCAA, for which the binding signal with GST-ANAC092(1-176) stood at 0.357 E-score; with GST-NTL6(1-168), 0.471 E-score; with GST-ANAC055(1-171) it was 0.133 E-score; with GST-ATAF1 NAC domain, 0.133 E-score; in experiment [1], 0.356 E-score; with GST-NST2(1-184) it was 0.334 E-score. Also, the binding signal in the experiment with GST-NTL8 NAC domain worked out at 0.252 E-score; with GST-SND1(1-203) it was 0.473 E-score; with GST-VND3 NAC domain it was 0.198 E-score; with GST-VND7 NAC domain it was 0.227 E-score.
In the case of ATTGCTTG, the binding signal with GST-ANAC092(1-176) worked out at 0.355 E-score; with GST-NTL6(1-168) it was 0.228 E-score; with GST-ANAC019 NAC domain, 0.19 E-score; in the experiment with GST-ANAC055(1-171), 0.115 E-score; in [1], 0.408 E-score; with GST-NST2(1-184), 0.296 E-score. In addition, the binding signal in the experiment with GST-NTL8 NAC domain was 0.143 E-score; with GST-SND1(1-203), 0.406 E-score; with GST-VND3 NAC domain it was 0.223 E-score; with GST-VND7 NAC domain, 0.218 E-score.
For ATTACTTA, the binding signal amounted to 0.279 E-score with GST-ANAC092(1-176); 0.49 E-score in the experiment with GST-NTL6(1-168); 0.191 E-score with GST-ANAC055(1-171); 0.168 E-score in the experiment with GST-ATAF1 NAC domain; 0.349 E-score in [1]; 0.0737 E-score in the experiment with GST-NAP(1-166). The binding signal in the experiment with GST-NST2(1-184) came to 0.296 E-score; with GST-NTL8 NAC domain, 0.31 E-score; in the experiment with GST-SND1(1-203), 0.38 E-score; in the experiment with GST-VND3 NAC domain, 0.21 E-score; with GST-VND7 NAC domain, 0.154 E-score.
